Hit rate of the full screen: of about 68,000 compounds, about 2,700 (4%) showed an effect of 50% or more. This is one part of a sample in which strong results are shown more often than they occur.

The test concerns Plasmodium berghei. Briefly: Screen against P. berghei liver stage (PbLuc), transformed with Luciferase, at 2uM. The test is classed as functional, HepG2. To be noted: tested at 2 uM.
As for `c1ccc(CN2CCCC2Cn2cncn2)nc1` (stereo not drawn), the INHIBITION is recorded as 23.11%.

With `c1ccc(CO[C@H]2CC[C@H]3[C@H]2OCCN3CCN2CCCCC2)nc1`, the INHIBITION was 27.42%.

Regarding `Cc1[nH]ncc1C(=O)N(CC(C)C)CC(O)c1ccc(F)cc1` (stereo not drawn), the INHIBITION was determined as 25.65%.

`CSc1nccc(N2CCC(NCc3ccc4nsnc4c3)CC2)n1`: the INHIBITION came to -60.25%.

For `COCCn1/c(=N\C(=O)CN(C)S(C)(=O)=O)sc2cc(C)ccc21`, the INHIBITION was 29.19%.

In the case of `CCc1nc(C)ncc1C(=O)N1CCCC(n2nc(C)nc2C)C1` (stereo not drawn), the INHIBITION was 36.92%.

As for `CC1(C)CN(C(=O)c2ncc(F)cc2F)CCC1(O)CN1CCOCC1` (stereo not drawn), the INHIBITION is on record as 31.97%.

`CCn1ncc(CN2CCc3c(nc(-c4cccnc4)[nH]c3=O)C2)c1C`: the INHIBITION was determined as 54.82%.

Take `CN(C)C(=O)COCc1cncc2c1CCN(Cc1ccccn1)C2`: the INHIBITION came out at 41.93%.

`CC(Cn1ccnc1)NC(=O)NCCN1CCCCCC1=O` (stereo not drawn): the INHIBITION was 17.18%.

`O=C(c1ccncc1)N1CCc2onc(CN3CCCC3)c2C1`: the INHIBITION is reported as 37.35%.

Turning to `Cc1cc(CC(=O)N2CCN(CC3CC3)[C@@H]3CS(=O)(=O)C[C@@H]32)ccc1F`, the INHIBITION turned out to be -10.66%.

As for `Cc1nc(CC(C)C)cc(C(=O)N2C[C@@H](N(C)C)[C@H](C(C)C)C2)n1`, the INHIBITION is listed as 0.55%.

With `Cc1cnc(N2CCC3(CCN(CC4CCCC4)C3=O)CC2)nc1`, the INHIBITION was determined as 45.28%.

For the molecule `CCN1CCOCC2(CCCN(C(=O)c3cccc(O)c3)C2)C1` (stereo not drawn), the INHIBITION came to 24.36%.

With `c1c(CN2CCCC2)nc2n1CCNC2`, the INHIBITION worked out at -102.41%.

Regarding `CCOc1cccc(CCNC(=O)Cc2ccn[nH]2)n1`, the INHIBITION amounted to 14.82%.

Turning to `Cc1n[nH]c(=O)c2c(NC(=O)CN3CCC(C)CC3)oc(C)c12`, the INHIBITION is recorded as 26.2%.

For the molecule `CC(C)CNC(=O)CCN1C(=O)CCc2cc(F)ccc21`, the INHIBITION turned out to be 55.39%.

With `CCc1nnc(NC(=O)NCCN(C)C(=O)OC(C)(C)C)s1`, the INHIBITION is recorded as -23.06%.

Turning to `COc1ccc(-c2noc(CN3CCN(c4cnccn4)CC3)n2)cc1`, the INHIBITION is reported as 32.88%.

As for `Cc1ccc(N2CCCC(N(C)Cc3cc(C)on3)C2)nn1` (stereo not drawn), the INHIBITION is listed as -1.21%.

Take `COc1ccc(OC)c(CNCc2ccnc(N3CCOCC3)c2)c1`: the INHIBITION was -28.39%.

`Cn1cc(N2CCC(NC(=O)c3ccccc3F)C2=O)cn1` (stereo not drawn): the INHIBITION is on record as 63.1%.

Regarding `CN(C)CCn1ccnc1C1CCCN(c2nccc3ccccc23)C1` (stereo not drawn), the INHIBITION is listed as 49.94%.

Regarding `Cc1cc(C)n(C2CCCN(C(=O)CCCc3ccccn3)C2)n1` (stereo not drawn), the INHIBITION was -5.15%.

`CCS(=O)(=O)NCCNC(=O)c1cnc(-c2ccccc2)nc1`: the INHIBITION was found to be -22.82%.

As to `Cc1nn(C2CCCCC2)c2nc(C(C)(C)CN3CCOCC3)[nH]c12`, the INHIBITION is on record as 48.54%.

Turning to `Cc1nccn1C1CCCN(C(=O)c2ccc(N(C)C)nn2)C1` (stereo not drawn), the INHIBITION came to 19.35%.

Turning to `CN(Cc1cc(F)ccc1C#N)CC(C)(CO)CO`, the INHIBITION came to 55.36%.

For `Cc1n[nH]c(C)c1NC(=O)CN1CCCC1c1noc(C(C)C)n1` (stereo not drawn), the INHIBITION worked out at 15.28%.

In the case of `CC(C)CC(O)C1CCN(C(=O)c2ccc(C(F)(F)F)nc2O)CC1` (stereo not drawn), the INHIBITION amounted to 72.05%.

For the molecule `CC(C)c1nn(C)c(N(C)C)c1CNCc1cccnc1N(C)C`, the INHIBITION was 39.54%.

Regarding `Cc1ncc2c(n1)CN(CC(=O)Nc1cc(C)on1)CC2`, the INHIBITION turned out to be 31.57%.

`C=C(C)CNc1ccc(C(=O)N(CC)Cc2nccn2C)cn1`: the INHIBITION turned out to be -13.51%.

`Cc1nccn1CC1CCN(C(=O)c2ccccc2)CC1`: the INHIBITION came out at -78.75%.

For `Cc1ccc(N2CCN(C(=O)CCc3n[nH]c(C)n3)CC2=O)cc1`, the INHIBITION worked out at 19.75%.

As to `COc1ccc(Oc2nccnc2C2CCN(C(C)=O)CC2)cc1`, the INHIBITION is 12%.

Regarding `O=C(NCc1ccc(Cl)s1)NCc1nnc2n1CCCCC2`, the INHIBITION is on record as 15.28%.

Regarding `COc1cc(CCC(=O)NC(C)C(=O)O)ccc1OCC(F)(F)F` (stereo not drawn), the INHIBITION worked out at -16.42%.

With `CCN(Cc1noc(CC(C)C)n1)Cc1ccccc1Cl`, the INHIBITION turned out to be -33.2%.

For the molecule `CN1CCCC(CCC(=O)NCCc2nnc(N)s2)C1` (stereo not drawn), the INHIBITION came out at 49.25%.

As to `Cc1cc(N2CCN(Cc3ccccc3)CC(O)C2)cc(C)n1` (stereo not drawn), the INHIBITION worked out at 74.94%.

Consider `CCC[C@@H]1CN(Cc2cc3c(cc2OC)OCCO3)C[C@H]1C(=O)O`, for which the INHIBITION is listed as 19.59%.

Consider `Cc1cc(C)n(CC2CCN(CC(O)COc3ccccc3)CC2)n1` (stereo not drawn), for which the INHIBITION is -1.96%.

Turning to `COC(=O)[C@H](C)NC(=O)Cn1ccc2ccc(F)cc21`, the INHIBITION is listed as 0.08%.

For `CCOc1nc2cccnc2n(CC(=O)NCCOC)c1=O`, the INHIBITION turned out to be 74.49%.

As to `O=C(Nc1ccccn1)N(CCO)Cc1ccsc1`, the INHIBITION worked out at 58.49%.

Take `Cc1nccn1CCN1C(=O)CC2(CCCC2)CC1=O`: the INHIBITION was determined as -50.2%.

For the molecule `Cc1noc(C)c1CNCC1COCc2c(-c3ccsc3)nnn2C1` (stereo not drawn), the INHIBITION is 7.68%.

Regarding `Cc1ccc(S(=O)(=O)NC(=O)C2(c3ccccc3)CCC2)c(C)c1`, the INHIBITION was found to be 53.81%.

With `CO[C@H]1CCN(S(=O)(=O)c2cn(C)cn2)[C@H]1Cc1ccccc1`, the INHIBITION is given as 74.27%.

As for `CN1CCN(C=C2N=C(c3cc(-c4ccc(F)cc4)n[nH]3)ON2)CC1`, the INHIBITION is recorded as 22.39%.

Take `CCO[C@H]1CCN(S(=O)(=O)c2cn(C)cn2)[C@H]1Cc1ccccc1`: the INHIBITION is -40.45%.

Turning to `COCCC(=O)N[C@H]1CC[C@H](Nc2nccc(-c3ccncc3)n2)C1`, the INHIBITION was determined as 24.51%.

`CC(NC(=O)c1sccc1C1CC1)c1ccc2c(c1)CC(=O)N2` (stereo not drawn): the INHIBITION is on record as 51.14%.

As to `CC(C)(C)c1nc(CN2CCCC2Cn2cncn2)no1` (stereo not drawn), the INHIBITION was 45.83%.

In the case of `CCCS(=O)(=O)c1ncc(CN2CCC(CO)CC2)n1CC1CCCO1` (stereo not drawn), the INHIBITION was 27.44%.

For the molecule `Cc1cc(CN2CCC(CNC(=O)c3ccc4[nH]cnc4c3)C2)[nH]n1` (stereo not drawn), the INHIBITION is on record as -48.91%.

In the case of `Cc1cc(NC(=O)c2ccc(F)cc2Br)n(C)n1`, the INHIBITION was -0.9%.

For the molecule `CN(Cc1ccc(Cl)s1)C(=O)c1ccccc1OCC(N)=O`, the INHIBITION amounted to 54.75%.

With `CC(C)n1cnnc1C1CCCN(S(=O)(=O)CCCF)C1` (stereo not drawn), the INHIBITION is -33.29%.

In the case of `Cn1nc(Cn2cccn2)c2c1CN(Cc1ccsc1)C2`, the INHIBITION is given as 15.9%.

In the case of `CCS(=O)(=O)Cc1nc(-c2cnn3c(C)cc(C)nc23)no1`, the INHIBITION worked out at -9.94%.

As for `CN(C)C(=O)[C@@H]1C[C@@H]2[C@@H](CCN2Cc2nccs2)O1`, the INHIBITION turned out to be 55.11%.

For `CCc1noc(C)c1-c1nc(Cc2cccs2)nn1C1CCN(C)CC1`, the INHIBITION is 64.9%.

As to `COCCN(Cc1nc2c(cnn2C)c(=O)[nH]1)C(C)c1ccccc1` (stereo not drawn), the INHIBITION was found to be 68.24%.

With `O=C(NCCN1CCOC1=O)c1cc(-c2ccccc2)on1`, the INHIBITION was 9.85%.
